Measurements published in PubChem BioAssay.
The source made the active and inactive calls. Unless noted, no rule for the calls is given here.

Assays:
[1] = A549 cell viability effects, profiling panel, calcein-AM fluorescence, 48 h, basal (AID 1162); conditions: higher = more signal; also: test concentration not given here
[2] = adipocyte viability effects, profiling panel, cell-based, 3T3-L1 adipocytes, calcein-AM fluorescence, 48 h, basal (AID 1163); conditions: 3T3-L1 adipocytes viability, higher = more signal; also: test concentration not given here
[3] = HepG2 cell viability effects, profiling panel, calcein-AM fluorescence, 48 h, basal (AID 1164); conditions: higher = more signal; also: test concentration not given here
[4] = MM1S cell viability effects, profiling panel, calcein-AM fluorescence, 48 h, basal (AID 1165); conditions: higher = more signal;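 also: viability of MM1S multiple myeloma cells under basal unstimulated conditions; test concentration not given here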
[5] = basal RPMI8226 viability, no added stimulus, profiling panel, cell-based, calcein-AM fluorescence, 48 h, PK04 Diversity Set (AID 1166); conditions: RPMI8226 myeloma viability, higher = more signal;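 also: cells grown under basal conditions without added stimulus; test concentration not given here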
[6] = basal HepG2 mitochondrial membrane potential changes, profiling panel, cell-based, JC-1 fluorescence, 24 h, 100 nL compound (AID 1167); conditions: higher = more signal; also: test concentration not given here
[7] = basal 3T3-L1 adipocyte mitochondrial potential changes, profiling panel, cell-based, JC-1 fluorescence, 3T3-L1 adipocytes, 24 h, 100 nL compound (AID 1168); conditions: JC-1 mitochondrial fluorescence, higher = more signal, called active from +8 up or from −8 down; also: test concentration not given here
[8] = basal RPMI8226 mitochondrial membrane potential changes, profiling panel, cell-based, JC-1 fluorescence, 24 h, 100 nL compound (AID 1169); conditions: RPMI8226 myeloma, JC-1 mitochondrial potential fluorescence, higher = more signal; also: test concentration not given here
[9] = basal MM1S mitochondrial membrane potential changes, profiling panel, cell-based, JC-1 fluorescence, 24 h, 100 nL compound (AID 1170); conditions: higher = more signal; also: test concentration not given here
[10] = A549 lung cancer cell viability effects, profiling panel, resazurin fluorescence, 24 h, PK04 Diversity Set (AID 1171); conditions: higher = more signal, called active from +8 up or from −8 down; also: test concentration not given here
[11] = HepG2 liver cancer cell viability effects, profiling panel, resazurin fluorescence, 24 h, PK04 Diversity Set (AID 1172); conditions: higher = more signal; also: test concentration not given here
[12] = basal S. cerevisiae growth modulation, no modifier, primary screen, OD600, strain BY4716, 24 h, basal condition (AID 1173); conditions: OD600, 24 h, higher = more signal, called active from +8 up or from −8 down
[13] = MM1S myeloma cell viability, profiling panel, resazurin fluorescence, basal, 24 h, PK04 Diversity Set (AID 1174); conditions: higher = more signal, called active from +8 up or from −8 down;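 also: MM1S multiple myeloma cell line; test concentration not given here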
[14] = target: Dihydroorotate dehydrogenase (quinone), mitochondrial (Plasmodium falciparum (isolate 3D7)) (UniProt Q08210); assay: PfDHODH enzyme inhibitors, primary screen, biochemical, C-terminal His tag, absorbance 600 nm (AID 1175); conditions: DCIP absorbance 600 nm, higher = more signal, called active from +8 up or from −8 down;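 also: recombinant parasite enzyme with a five histidine tag at its C terminus; test concentration not given here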
Dihydroorotate dehydrogenase (quinone), mitochondrial (Plasmodium falciparum (isolate 3D7)), sequence (Q08210 whole entry, looked up): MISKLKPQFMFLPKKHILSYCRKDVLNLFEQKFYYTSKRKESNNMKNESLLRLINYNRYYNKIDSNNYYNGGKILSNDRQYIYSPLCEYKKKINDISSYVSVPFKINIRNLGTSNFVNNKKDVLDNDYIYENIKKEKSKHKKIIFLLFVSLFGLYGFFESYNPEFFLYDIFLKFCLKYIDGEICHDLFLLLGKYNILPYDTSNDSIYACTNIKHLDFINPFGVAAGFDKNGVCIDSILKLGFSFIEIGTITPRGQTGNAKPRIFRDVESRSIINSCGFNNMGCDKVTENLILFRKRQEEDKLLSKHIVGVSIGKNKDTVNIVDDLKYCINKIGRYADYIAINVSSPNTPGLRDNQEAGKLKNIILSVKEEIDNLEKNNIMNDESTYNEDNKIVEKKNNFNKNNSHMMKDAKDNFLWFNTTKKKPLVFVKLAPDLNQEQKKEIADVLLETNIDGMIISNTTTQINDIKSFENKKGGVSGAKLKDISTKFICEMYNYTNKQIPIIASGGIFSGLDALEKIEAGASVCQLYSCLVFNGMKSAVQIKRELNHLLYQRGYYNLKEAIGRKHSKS

[15] = P. aeruginosa biofilm formation inhibitors, primary screen, strain PAO1, LB-PBS medium, absorbance 600 nm (AID 1176); also: test concentration not given here; conditions: P. aeruginosa PAO1 growth/biofilm, A600, 12 h; higher = more signal
[16] = S. cerevisiae RM11-1a growth modifiers, primary screen, strain RM11-1a, OD600, basal, 24 h (AID 1177); conditions: OD600, 24 h, higher = more signal, called active from +8 up or from −8 down;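 also: cultures grown under basal conditions with no added stressor; test concentration not given here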
[17] = E. coli acrAB mutant growth effects, primary screen, E. coli filamentation inducers, strain DRC39, OD650, 24 h (AID 1178); conditions: higher = more signal, called active from +8 up or from −8 down;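 also: growth measured as culture turbidity by optical density at 650 nm; test concentration not given here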
[18] = E. coli acrAB mutant growth effects, primary screen, E. coli filamentation inducers, strain DRC39, OD650, 48 h (AID 1179);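 also: screen aims at cell division blockers that make cells filament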; conditions: E. coli DRC39 delta-acrAB growth, higher = more signal, called active from +8 up or from −8 down
[19] = RPMI8226 myeloma cell viability, profiling panel, resazurin fluorescence, basal, 24 h, PK04 Diversity Set (AID 1180); conditions: higher = more signal;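 also: RPMI8826 multiple myeloma cell line at 5000 cells per well; test concentration not given here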
[20] = target: E3 ubiquitin-protein ligase XIAP (Homo sapiens) (UniProt P98170); assay: XIAP binders, primary screen, biophysical, small-molecule microarray, fluorescence 635 nm (AID 1181); conditions: small-molecule microarray binding, higher = more signal;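 also: score merges 667 nm emission and signal to noise over triplicate slides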
E3 ubiquitin-protein ligase XIAP (Homo sapiens), sequence (P98170 whole entry, looked up): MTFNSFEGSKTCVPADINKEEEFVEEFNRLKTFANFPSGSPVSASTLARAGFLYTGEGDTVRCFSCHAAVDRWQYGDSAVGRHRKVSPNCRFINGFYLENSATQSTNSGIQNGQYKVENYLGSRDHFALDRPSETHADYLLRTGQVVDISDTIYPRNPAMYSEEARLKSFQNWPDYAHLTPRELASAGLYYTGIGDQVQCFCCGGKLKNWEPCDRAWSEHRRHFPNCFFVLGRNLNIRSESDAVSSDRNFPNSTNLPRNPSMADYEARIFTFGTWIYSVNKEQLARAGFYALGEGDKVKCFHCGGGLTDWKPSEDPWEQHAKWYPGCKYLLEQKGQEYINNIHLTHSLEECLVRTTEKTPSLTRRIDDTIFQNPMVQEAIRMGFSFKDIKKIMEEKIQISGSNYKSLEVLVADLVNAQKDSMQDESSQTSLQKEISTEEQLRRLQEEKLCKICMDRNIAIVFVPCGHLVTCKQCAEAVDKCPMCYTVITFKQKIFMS

SMILES | z-score [1] | z-score [2] | z-score [3] | z-score [4] | z-score [5] | z-score [6] | z-score [7] | z-score [8] | z-score [9] | z-score [10] | z-score [11] | z-score [12] | z-score [13] | composite z-score [14] | z-score [15] | z-score [16] | z-score [17] | z-score [18] | z-score [19] | composite z-score [20]
O=C1O[C@H](c2ccccc2)[C@H](c2ccccc2)N2[C@H]1[C@@H](C(=O)Nc1nc3ccccc3s1)[C@]1(C(=O)Nc3ccc(C#CC4=CCCCC4)cc31)[C@H]2c1ccc(OCCO)cc1 | -0.641 | 1.07 | -0.819 | -1.69 | -1.7 | -3.34 | 0.256 (inactive) | -1.07 | -1.8 | 0.18 (inactive) | 0.281 | 1.63 (inactive) | -0.543 (inactive) | -3.03 (inactive) | 3.01 (inactive) | 1.46 (inactive) | -0.154 (inactive) | -0.686 (inactive) | -0.496 | -0.24
CC(=O)NCCCC[C@@H]1NC(=O)[C@@H]2C[C@H](C(=O)NCCCCCC[N+](C)(C)C)[C@H](c3cccc(OCCO)c3)N2C1=O | -0.339 | -0.547 | -0.231 | -0.241 | 0.397 | -1.51 | -0.0349 (inactive) | 0.226 | -0.12 | 0.481 (inactive) | -0.29 | 1.05 (inactive) | -0.147 (inactive) | -0.908 (inactive) | 0.118 (inactive) | 1.44 (inactive) | -0.119 (inactive) | -0.42 (inactive) | -0.536 | -0.36
CN(C)CCCC[C@@H]1NC(=O)[C@H]2C[C@@H](C(=O)NCCCCCNC(=O)CS)[C@@H](c3ccc(O)cc3)N2C1=O | -0.294 | -0.478 | -0.0888 | 0.201 | -0.285 | 1.68 | -0.143 (inactive) | -0.319 | 0.543 | -0.358 (inactive) | -0.0707 | -0.691 (inactive) | 0.518 (inactive) | 0.419 (inactive) | -0.13 (inactive) | -0.158 (inactive) | -0.297 (inactive) | 0.326 (inactive) | 0.108 | -0.0344
NC(=O)[C@@]1(CCS(=O)(=O)c2ccccc2)N=C(c2ccc(OCCCO)cc2)O[C@H]1c1ccccc1 | -0.291 | 0.957 | -1.94 | 0.614 | -1.13 | -0.209 | -0.219 (inactive) | 0.634 | -0.659 | 0.798 (inactive) | -0.0687 | -1.38 (inactive) | 0.837 (inactive) | -0.319 (inactive) | -0.73 (inactive) | -0.832 (inactive) | 0.818 (inactive) | 0.565 (inactive) | 0.429 | 0.0097
CC(C)(C)OC(=O)CC[C@]1(C(=O)NCC(O)CO)N=C(c2ccc(OCCCO)cc2)O[C@H]1c1ccccc1CN=[N+]=[N-] (stereo not given in full) | -1.22 | 0.351 | -0.504 | -1.1 | -1.44 | -1.02 | -0.484 (inactive) | 0.574 | 0.649 | -0.323 (inactive) | -0.206 | -0.694 (inactive) | -0.918 (inactive) | -0.59 (inactive) | 1.65 (inactive) | -0.591 (inactive) | -0.185 (inactive) | -0.659 (inactive) | -0.483 | 0.049
CCOC(=O)N1C(c2ccc(OCCCO)cc2)=NC(C(=O)OC)N1C(=O)OCC (stereo not given) | -0.481 | 0.69 | 0.21 | 0.487 | 0.732 | -0.231 | 0.68 (inactive) | -1.24 | 0.0773 | 0.352 (inactive) | 0.33 | -0.445 (inactive) | 0.715 (inactive) | -0.294 (inactive) | -0.565 (inactive) | -1.08 (inactive) | 0.857 (inactive) | 1.52 (inactive) | 0.96 | 0.0707
[N-]=[N+]=NCc1ccccc1C[C@]1(C(=O)NCCN2CCOCC2)N=C(c2ccc(OCCCO)cc2)O[C@H]1c1ccccc1CN=[N+]=[N-] | 0.0783 | 1.99 | 0.356 | -2.14 | -3.34 | 1.27 | -0.492 (inactive) | -0.784 | -1.65 | -0.403 (inactive) | 0.0176 | -2.56 (inactive) | 0.836 (inactive) | 1.31 (inactive) | 0.428 (inactive) | -1.95 (inactive) | 1.93 (inactive) | 0.844 (inactive) | 0.0688 | 0.0871
Cc1ccc(S[C@]2(C(=O)NCC(C)C)CC(=O)N(Cc3ccccc3)[C@@H]2c2ccc(CO)cc2)cc1 | 0.204 | 0.38 | -0.056 | -1.32 | -0.152 | -0.135 | -0.239 (inactive) | 0.205 | 0.435 | 1.23 (inactive) | 0.408 | -0.841 (inactive) | 0.559 (inactive) | -0.586 (inactive) | 0.525 (inactive) | -0.341 (inactive) | 0.298 (inactive) | -0.667 (inactive) | 0.505 | 0.104
